# Experiments:
# Conditions in all cases: concentration: 1 μM, replicates: in singlicate; n = 1
# ADCK4 = tested on: ADCK4
# AKT1 = tested on: AKT1
# AKT2 = tested on: AKT2
# AKT3 = tested on: AKT3
# ALK = tested on: ALK
# AMPK-alpha1 = tested on: T1, AMPK-alpha1
# T1 construct: gene PRKAA1
# AMPK-alpha2 = tested on: T2, AMPK-alpha2
# T2 construct: gene PRKAA2
# ANKK1 = tested on: ANKK1
# ARK5 = tested on: T3, ARK5
# T3 construct: gene NUAK1
# ASK1 = tested on: T4, ASK1
# T4 construct: gene MAP3K5
# ASK2 = tested on: T5, ASK2
# T5 construct: gene MAP3K6
# AURKA = tested on: AURKA
# AURKB = tested on: AURKB
# AURKC = tested on: AURKC
# AXL = tested on: AXL
# BIKE = tested on: T6, BIKE
# T6 construct: gene BMP2K
# BLK = tested on: BLK
# BMPR1A = tested on: BMPR1A
# BMPR1B = tested on: BMPR1B
# BMPR2 = tested on: BMPR2
# 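Further: KINOMEscan kinase panel screen.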
Structure (SMILES),%Inh (ADCK4),%Inh (AKT1),%Inh (AKT2),%Inh (AKT3),%Inh (ALK),%Inh (AMPK-alpha1),%Inh (AMPK-alpha2),%Inh (ANKK1),%Inh (ARK5),%Inh (ASK1),%Inh (ASK2),%Inh (AURKA),%Inh (AURKB),%Inh (AURKC),%Inh (AXL),%Inh (BIKE),%Inh (BLK),%Inh (BMPR1A),%Inh (BMPR1B),%Inh (BMPR2)
O=C(NC1CCN(c2ccnc(Nc3ccc(F)cc3)n2)C1)c1cc2ccccc2s1 (stereo not shown) [GSK1379716],61%,0%,16%,0%,3%,7%,20%,0%,21%,14%,9%,4%,24%,53%,19%,26%,62%,0%,0%,0%
Cl.c1ccc(-c2ccc3c(Nc4ccc5[nH]ncc5c4)ccnc3c2)nc1 [GW440137],38%,0%,0%,0%,31%,0%,0%,14%,11%,0%,19%,1%,3%,22%,4%,18%,40%,0%,31%,0%
COC(=O)Nc1nc2ccc(Oc3ccc(NC(=O)Nc4cc(C(F)(F)F)ccc4F)cc3)cc2n1C.Cl [GW692089],33%,0%,0%,0%,3%,0%,22%,31%,16%,40%,0%,0%,94.1%,14%,95%,0%,27%,0%,0%,11%
Clc1ccc(-c2nn3ncccc3c2-c2ccnc(Nc3ccc4c(c3)OCCO4)n2)cc1 [GW829116],90.4%,13%,0%,0%,0%,0%,0%,0%,0%,0%,0%,18%,0%,0%,0%,0%,48%,0%,0%,0%
CN(c1ccc(NC(=O)Nc2cc(C(F)(F)F)ccc2F)cc1)c1ccnc(Nc2ccc(S(N)(=O)=O)cc2)n1 [GW809893],7%,17%,11%,9%,73%,27%,19%,78%,1%,0%,17%,90.7%,95.7%,67%,93.3%,26%,96.7%,28%,20%,78%
Cc1ccc(F)c(C(=O)Nc2cccc(-c3nn4ccccc4c3-c3ccnc(Nc4cccc(F)c4)n3)c2)c1F [GSK361061],37%,0%,7%,0%,7%,8%,17%,33%,20%,2%,27%,29%,4%,59%,56%,35%,91.3%,10%,0%,8%
Cc1occc1-c1ncc(OC[C@@H](N)Cc2c[nH]c3ccccc23)cc1-c1ccc2[nH]nc(C)c2c1.O=C(O)C(F)(F)F [GSK682037],82%,97%,99.8%,87%,24%,12%,0%,0%,0%,0%,7%,0%,0%,53%,35%,90.5%,19%,0%,0%,0%
c1ccc(-c2n[nH]cc2Nc2ccnc3ccccc23)nc1 [GW694077],51%,0%,2%,0%,21%,0%,0%,75%,0%,0%,1%,15%,45%,78%,0%,100%,28%,0%,3%,47%
COc1cccc(C(=O)Nc2cccc(Oc3ccc4nc(NC(=O)C5CC5)cn4n3)c2)c1,39%,19%,0%,3%,0%,23%,0%,0%,0%,7%,0%,55%,81%,74%,65%,18%,95.3%,10%,13%,0%
Nc1n[nH]c2cnc(-c3ccccc3)cc12 [SB-642124],24%,0%,8%,0%,30%,0%,30%,23%,0%,6%,0%,4%,32%,100%,0%,99.4%,0%,0%,53%,33%
Oc1cc(Nc2ccnc3cc(I)ccc23)ccc1F [GW552771],38%,0%,16%,0%,34%,15%,1%,0%,18%,0%,4%,0%,8%,8%,3%,5%,80%,56%,99.9%,6%
CC(=O)Nc1nc2cnc(Nc3cc(NC(=O)c4cccc(C5(C#N)CC5)c4Cl)ccc3C)nc2s1,0%,7%,13%,0%,0%,7%,21%,0%,2%,0%,0%,0%,26%,0%,0%,0%,45%,0%,0%,2%
COc1ccc(-c2coc3ccc(-c4nnc(SCc5ccc(OC)c(C(F)(F)F)c5)o4)cc23)cc1,10%,4%,0%,0%,0%,31%,0%,38%,0%,17%,0%,21%,11%,7%,11%,0%,7%,20%,13%,14%
Cc1cccc(NC(=O)Nc2ccc(Oc3ncnc4ccn(C)c34)cc2)c1,0%,0%,0%,0%,0%,9%,0%,0%,0%,0%,0%,0%,94.9%,85%,44%,10%,0%,0%,0%,0%
Cn1cc(-c2ccc3c(c2)CCN3C(=O)Cc2cccc(F)c2)c2c(N)ncnc21 [GSK2603358],35%,0%,9%,0%,20%,7%,22%,0%,17%,11%,0%,20%,95.5%,47%,83%,10%,50%,0%,0%,3%
CCS(=O)(=O)c1ccc(OC)c(Nc2nccc(-c3c(-c4cccc(NC(=O)c5c(F)cccc5F)c4)nn4ncccc34)n2)c1 [GSK326180],18%,0%,15%,0%,25%,2%,27%,0%,18%,20%,9%,15%,25%,60%,9%,40%,36%,0%,0%,4%
CSc1cccc2c(-c3ccncn3)c(-c3ccc(F)cc3)nn12 [GW514786],35%,0%,0%,4%,29%,32%,0%,0%,12%,0%,29%,8%,15%,7%,11%,8%,19%,10%,0%,11%
CC(C)c1nc(-c2cccc(NS(=O)(=O)c3c(F)cccc3F)c2F)c(-c2ccnc(Nc3ccc(N4CCOCC4)nc3)n2)s1 [GSK2008607],100%,0%,0%,0%,28%,97%,98.8%,29%,0%,0%,3%,93.6%,91.8%,53%,97.5%,24%,99.7%,53%,98.5%,0%
COc1cccc(-c2ccc3c(NC(=O)C4CC4)n[nH]c3n2)c1 [SB-710903],48%,0%,0%,0%,29%,0%,13%,0%,0%,12%,0%,0%,35%,0%,0%,0%,0%,0%,35%,44%
O=C(Nc1n[nH]c2cc(-c3ccoc3)ccc12)C1CC1 [SB-738481],0%,0%,0%,0%,0%,0%,0%,23%,0%,0%,5%,23%,20%,19%,37%,35%,0%,11%,21%,60%

# Reference: article PMC5540273 (PLoS ONE, 2017)
